# Source: PMC11006913
# Changes are numbered by the printed parent chain.
# Key:
# Experiment in all cases: PBM; 200 nM protein, PBS
# Details in all cases: dsDNA, one strand shown
# [1] = target: HOXB6 (Homo sapiens, UniProt P17509 132-218, K202E)
# [2] = target: HOXB6 (Homo sapiens, UniProt P17509 132-218)
# [3] = target: HOXA2 (Homo sapiens, UniProt O43364 129-215, R185T)
# [4] = target: HOXB9 (Homo sapiens, UniProt P17482 171-250)
# [5] = target: HOXB9 (Homo sapiens, UniProt P17482 171-250, R186Q)
# [6] = target: HOXA2 (Homo sapiens, UniProt O43364 129-215)
# [7] = target: T1, SIX6 (Homo sapiens, UniProt O95475 114-200, T165G)
# T1 sequence: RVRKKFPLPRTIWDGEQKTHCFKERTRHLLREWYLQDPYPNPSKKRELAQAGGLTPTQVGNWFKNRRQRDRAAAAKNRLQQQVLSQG
# [8] = target: HESX1 (Homo sapiens, UniProt Q9UBX0 95-180)
# [9] = target: T2, SIX6 (Homo sapiens, UniProt O95475 114-200, T165A)
# T2 sequence: T1 sequence with G52A
# [10] = target: MSX2 (Homo sapiens, UniProt P35548 130-214)
# [11] = target: MSX2 (Homo sapiens, UniProt P35548 130-214, F161Y)
# Chain of MSX2 (Homo sapiens, UniProt P35548 130-214, F161Y) (P35548 130-214 F161Y): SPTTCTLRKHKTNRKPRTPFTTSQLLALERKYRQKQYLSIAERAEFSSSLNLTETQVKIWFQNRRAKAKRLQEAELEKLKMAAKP
# Chain of HOXB6 (Homo sapiens, UniProt P17509 132-218, K202E) (P17509 132-218 K202E): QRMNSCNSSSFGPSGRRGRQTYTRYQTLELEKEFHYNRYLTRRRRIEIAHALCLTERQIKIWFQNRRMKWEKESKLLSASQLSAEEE
# Chain of HOXB6 (Homo sapiens, UniProt P17509 132-218) (P17509 132-218): as the sequence (P17509 132-218 K202E) above, with E71K counted along it
# Chain of HESX1 (Q9UBX0 95-180): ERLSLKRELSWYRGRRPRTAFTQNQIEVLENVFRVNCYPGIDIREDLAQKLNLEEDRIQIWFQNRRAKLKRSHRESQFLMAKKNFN
# Chain of HOXB9 (Homo sapiens, UniProt P17482 171-250, R186Q) (P17482 171-250 R186Q): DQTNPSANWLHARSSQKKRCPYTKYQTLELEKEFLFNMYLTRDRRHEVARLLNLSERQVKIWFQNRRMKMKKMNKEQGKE
# Chain of HOXA2 (Homo sapiens, UniProt O43364 129-215) (O43364 129-215): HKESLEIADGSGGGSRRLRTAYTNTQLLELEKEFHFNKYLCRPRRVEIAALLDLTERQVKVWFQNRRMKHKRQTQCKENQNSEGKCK
# Chain of MSX2 (Homo sapiens, UniProt P35548 130-214) (P35548 130-214): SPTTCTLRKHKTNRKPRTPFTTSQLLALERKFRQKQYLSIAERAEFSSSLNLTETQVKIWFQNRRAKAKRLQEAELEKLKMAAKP
# Chain of HOXA2 (Homo sapiens, UniProt O43364 129-215, R185T) (O43364 129-215 R185T): as the sequence (O43364 129-215) above, with R57T counted along it
# Chain of HOXB9 (Homo sapiens, UniProt P17482 171-250) (P17482 171-250): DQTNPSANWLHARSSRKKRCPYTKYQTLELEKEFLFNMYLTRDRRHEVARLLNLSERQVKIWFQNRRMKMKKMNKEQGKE
sequence,measurement,setting,value
ACTATTCA,binding signal,[1],"9.59 upbm affinity estimate (log intensity, higher = more binding, comparable within an allelic series)"
same,binding signal,[2],"10.2 upbm affinity estimate (log intensity, higher = more binding, comparable within an allelic series)"
AAATGGTC,binding signal,[1],"9.65 upbm affinity estimate (log intensity, higher = more binding, comparable within an allelic series)"
same,binding signal,[2],"10.6 upbm affinity estimate (log intensity, higher = more binding, comparable within an allelic series)"
CCCTGGGA,binding signal,[1],"8.98 upbm affinity estimate (log intensity, higher = more binding, comparable within an allelic series)"
same,binding signal,[2],"8.98 upbm affinity estimate (log intensity, higher = more binding, comparable within an allelic series)"
GGGCCCCA,binding signal,[1],"8.9 upbm affinity estimate (log intensity, higher = more binding, comparable within an allelic series)"
same,binding signal,[2],"8.9 upbm affinity estimate (log intensity, higher = more binding, comparable within an allelic series)"
CTCCTCGC,binding signal,[1],"9.02 upbm affinity estimate (log intensity, higher = more binding, comparable within an allelic series)"
same,binding signal,[2],"9.05 upbm affinity estimate (log intensity, higher = more binding, comparable within an allelic series)"
GCCGCCCA,binding signal,[1],"8.98 upbm affinity estimate (log intensity, higher = more binding, comparable within an allelic series)"
same,binding signal,[2],"8.99 upbm affinity estimate (log intensity, higher = more binding, comparable within an allelic series)"
GGTATTAC,binding signal,[1],"9.66 upbm affinity estimate (log intensity, higher = more binding, comparable within an allelic series)"
same,binding signal,[2],"10.2 upbm affinity estimate (log intensity, higher = more binding, comparable within an allelic series)"
GCGCTCCC,binding signal,[1],"9.05 upbm affinity estimate (log intensity, higher = more binding, comparable within an allelic series)"
same,binding signal,[2],"8.94 upbm affinity estimate (log intensity, higher = more binding, comparable within an allelic series)"
CCAGTCCC,binding signal,[1],"9.1 upbm affinity estimate (log intensity, higher = more binding, comparable within an allelic series)"
same,binding signal,[2],"8.95 upbm affinity estimate (log intensity, higher = more binding, comparable within an allelic series)"
GCTTGCCC,binding signal,[1],"9.05 upbm affinity estimate (log intensity, higher = more binding, comparable within an allelic series)"
same,binding signal,[2],"9.1 upbm affinity estimate (log intensity, higher = more binding, comparable within an allelic series)"
CCGACTCC,binding signal,[1],"9.11 upbm affinity estimate (log intensity, higher = more binding, comparable within an allelic series)"
same,binding signal,[2],"9.01 upbm affinity estimate (log intensity, higher = more binding, comparable within an allelic series)"
AATTTCGG,binding signal,[1],"9.51 upbm affinity estimate (log intensity, higher = more binding, comparable within an allelic series)"
same,binding signal,[2],"10.2 upbm affinity estimate (log intensity, higher = more binding, comparable within an allelic series)"
CGCACACC,binding signal,[1],"9.16 upbm affinity estimate (log intensity, higher = more binding, comparable within an allelic series)"
same,binding signal,[2],"9.11 upbm affinity estimate (log intensity, higher = more binding, comparable within an allelic series)"
AGCGAGGG,binding signal,[1],"9.04 upbm affinity estimate (log intensity, higher = more binding, comparable within an allelic series)"
same,binding signal,[2],"8.99 upbm affinity estimate (log intensity, higher = more binding, comparable within an allelic series)"
ATCAATAG,binding signal,[3],"9.12 upbm affinity estimate (log intensity, higher = more binding, comparable within an allelic series)"
same,binding signal,[4],"10.1 upbm affinity estimate (log intensity, higher = more binding, comparable within an allelic series)"
same,binding signal,[5],"10.1 upbm affinity estimate (log intensity, higher = more binding, comparable within an allelic series)"
same,binding signal,[6],"9.47 upbm affinity estimate (log intensity, higher = more binding, comparable within an allelic series)"
GACACCCA,binding signal,[7],"10.5 upbm affinity estimate (log intensity, higher = more binding, comparable within an allelic series)"
ATTTACGC,binding signal,[8],"7.63 upbm affinity estimate (log intensity, higher = more binding, comparable within an allelic series)"
GACACCTC,binding signal,[7],"10.4 upbm affinity estimate (log intensity, higher = more binding, comparable within an allelic series)"
GGTTATGA,binding signal,[8],"7.26 upbm affinity estimate (log intensity, higher = more binding, comparable within an allelic series)"
CGACACCC,binding signal,[7],"10.5 upbm affinity estimate (log intensity, higher = more binding, comparable within an allelic series)"
AAGTGTCA,binding signal,[7],"10.5 upbm affinity estimate (log intensity, higher = more binding, comparable within an allelic series)"
same,binding signal,[9],"10.5 upbm affinity estimate (log intensity, higher = more binding, comparable within an allelic series)"
same,binding signal,[10],"10.6 upbm affinity estimate (log intensity, higher = more binding, comparable within an allelic series)"
same,binding signal,[11],"10.5 upbm affinity estimate (log intensity, higher = more binding, comparable within an allelic series)"
